# According to PubChem BioAssay AID1259421 (Broad Institute, 2018):
# Several values for one entry are separate records, joined by “and”; a condition that tells them apart may be missing. Identical values can stand only once. Screen size: about 6,400 compounds; about 610 (9.5%) were called active. The sample holds actives, similar compounds and a random draw of the others, so the mix is not that of the screen. No stated cut-off is given here; in the data, active means activity change below about -70%; inconclusive means no clear call, values can overlap the other calls; inactive means above that. The source holds several records for some structures; these can differ, active in one and inactive in another. *1 amine or outer side, *2 acyl side, *3 side chain or, on linkers, in order; H or OH if unused. Where a SMILES comes first, the peptide text is derived from it. Side-chain parts run from the residue outwards. [ ]: non-standard residue; d: D form. The star is where a group is joined. Ethylenediamine = C(CN[*:2])N[*:1]; Hyp = O=C(O)[C@@H]1C[C@@H](O)CN1; Phg = N[C@H](C(=O)O)c1ccccc1; CO = O=C([*:1])[*:2]; Bn = c1ccc(C*)cc1
# Test: T. gondii ME49Luc in HeLa cells, luciferase assay, 72 h, no IFN-y (AID 1259421)
# Settings: stronger effect = lower value, concentration not given here
row,Structure (SMILES),"activity change, negative = inhibition"
1,CCCC[C@@H](CC)COC(=O)C(C#N)=C(c1ccccc1)c1ccccc1,-53.6% (inactive)
2,Cc1nc2c(c(=O)[nH]1)CSCC2,-9.85% (inactive)
3,C[C@@H]1CC2C3CCC4=CC(=O)C=C[C@]4(C)[C@@]3(F)[C@@H](O)C[C@]2(C)[C@@]1(O)C(=O)CO (stereo partly specified),-4.17% (inactive)
4,COc1cc(CCc2cc(NC(=O)c3ccc(N4C[C@@H](C)N[C@@H](C)C4)cc3)n[nH]2)cc(OC)c1,-81.1% (active)
5,C[C@@H]1C(=O)O[C@H]2CC34[C@H]5C[C@@H](C(C)(C)C)[C@]36[C@@H](OC(=O)[C@@H]6O)O[C@@]4(C(=O)O5)[C@]21O (stereo partly specified),5.52% (inactive)
6,COc1ccc(-c2cc(=O)c3c(O)c(OC)c(OC)c(OC)c3o2)cc1OC,-10.2% (inactive)
7,CC(=O)OC(C)(C)[C@@H]1Cc2cc3ccc(=O)oc3cc2O1,-5.08% (inactive)
8,Nc1nc(=S)c2[nH]cnc2[nH]1,-77.5% (active)
9,O=C(O)/C=C1\CCCc2ccccc2C1O (stereo unspecified),14% (inactive) and 4.55% (inactive)
10,Cc1nc2ccccc2n1Cc1ccc(Cl)cc1,-8.55% (inactive)
11,CN[C@H](C(=O)N[C@H](C(=O)N(C)[C@H](/C=C(\C)C(=O)O)C(C)C)C(C)(C)C)C(C)(C)c1ccccc1,-73.6% (active)
12,CC(=O)O[C@@H]1CC2C(C)(CC[C@H](O)C2(C)C)C2CC[C@]3(C)C(=CC(=O)O[C@H]3c3ccoc3)C21C (stereo partly specified),-5.23% (inactive)
13,CC1=C(/C=C/C(=C/C=C/C(C)=C/C(=O)O)c2ccc(C)cc2)C(C)(C)CCC1,20.2% (inactive)
14,N#Cc1cc(-c2n[nH]c(-c3ccncc3)n2)ccn1,17.6% (inactive)
15,C=C(NC(=O)C(=C)NC(=O)c1csc(C2=N[C@H]3c4csc(n4)[C@H]4NC(=O)c5csc(n5)[C@H]([C@@](C)(O)[C@@H](C)O)NC(=O)[C@H]5CSC(=N5)/C(=C/C)NC(=O)[C@H]([C@@H](C)O)NC(=O)c5csc(n5)[C@]3(CC2)NC(=O)[C@H](C)NC(=O)C(=C)NC(=O)[C@H](C)NC(=O)[C@H](C(C)CC)N[C@@H]2C=Cc3c([C@H](C)O)cc(nc3[C@H]2O)C(=O)O[C@@H]4C)n1)C(N)=O (stereo partly specified),-5.27% (inactive)
16,Cc1ncc(-c2ccnc(Nc3ccc(S(C)(=O)=O)cc3)n2)n1C(C)C,-84.5% (active)
17,CC(C)c1ccc2c(c1)CCC1C(C)(C(N)=O)CCCC21C (stereo unspecified),39.8% (inactive)
18,CCCCN(CCCC)CCC(O)c1cc2c(Cl)cc(Cl)cc2c2cc(C(F)(F)F)ccc12 (stereo unspecified),-83% (active)
19,Cn1cnnc1Sc1c([N+](=O)[O-])ncn1C,23.4% (inactive) and 9.93% (inactive)
20,CC(=O)O[C@H]1C[C@@H](OC(C)=O)C(C)(C)C2C[C@@H](O)[C@]3(C)C(CC[C@@]4(C)[C@H](c5ccoc5)OC(=O)[C@H]5O[C@]543)[C@]21C (stereo partly specified),5.63% (inactive)
21,CN(C)Cc1ccc(S(=O)(=O)n2ccc(/C=C/C(=O)NO)c2)cc1,-84.8% (active)

row,Structure (SMILES),"activity change, negative = inhibition"
1,Cc1ccc(NC(=O)c2cccc(C(C)(C)C#N)c2)cc1Nc1ccc2ncn(C)c(=O)c2c1,-3.87% (inactive)
2,CN1CCN(CCC=C2c3ccccc3Sc3ccc(S(=O)(=O)N(C)C)cc32)CC1,25.4% (inactive) and 73.8% (inactive)
3,Cc1cc(CC(C)CC(C)(C)C)n(O)c(=O)c1 (stereo unspecified),-84.1% (active)
4,CC1(c2ccccc2)OC(C(=O)O)=CC1=O (stereo unspecified),15.7% (inactive)
5,CC(=O)NC1C(O)OC(COS(=O)(=O)O)C(OC2OC(C(=O)O)C(OC3OC(CO)C(OC4OC(C(=O)O)C(O)C(O)C4OS(=O)(=O)O)C(OS(=O)(=O)O)C3NS(=O)(=O)O)C(O)C2OS(=O)(=O)O)C1O (stereo unspecified),9.64% (inactive)
6,O=c1cc(N2CCOCC2)nc2c3ccccc3ccn12,7.41% (inactive)
7,C[C@H]1CCO[C@H]2Cn3cc(C(=O)NCc4ccc(F)cc4F)c(=O)c(O)c3C(=O)N21,25.9% (inactive)
8,COC(=O)Cc1cccn1C,10.9% (inactive)
9,O=C1C(Cl)=C(NCCN2CCOCC2)C(=O)c2ncccc21,-78.2% (active)
10,S=c1nc[nH]c2nc[nH]c12,-59.8% (inactive)
11,O=C(COc1ccc(C(=O)c2ccccc2)cc1)NC1CCN(Cc2ccccc2)CC1,-17.8% (inactive)
12,Cc1ccc2c(Cl)cc(Cl)c(O)c2n1,-84% (active)
13,O=[Si]=O,10.7% (inactive)
14,CN(C)[C@@H](CCOc1cccc2ccccc12)c1ccccc1,16.9% (inactive)
15,COc1cc2ncnc(Nc3ccc(O)c(Br)c3)c2cc1OC,-58.4% (inactive)
16,C=C(C)[C@@H]1CC[C@]2(C(=O)O)CC[C@]3(C)[C@H](CC[C@@H]4[C@@]5(C)CC[C@H](OC(=O)CC(C)(C)C(=O)O)C(C)(C)[C@@H]5CC[C@]43C)[C@@H]12,-18.2% (inactive)
17,Cc1cc(OCc2nnc(SC3CCCC3)n2-c2cccnc2)ccc1-c1ccc(S(C)(=O)=O)cc1,-79.2% (active)
18,NCCCC[C@@H]1NC(=O)[C@@H](Cc2c[nH]c3ccccc23)NC(=O)[C@H](c2ccccc2)NC(=O)[C@@H]2C[C@@H](OC(=O)NCCN)CN2C(=O)[C@H](Cc2ccccc2)NC(=O)[C@H](Cc2ccc(OCc3ccccc3)cc2)NC1=O (cyclo([Hyp]([CO-Ethylenediamine])[Phg][dW]KY(Bn)F)),9.07% (inactive)
19,CCNC(=O)CCC/C=C\C[C@@H]1[C@@H](/C=C/C(O)CCc2ccccc2)[C@H](O)C[C@@H]1O (stereo partly specified),8.47% (inactive)
20,COC(=O)C1=C(C)NC(C)=C(C(=O)O[C@H]2CCN(Cc3ccccc3)C2)[C@H]1c1cccc([N+](=O)[O-])c1,0.473% (inactive)
21,CCCCCCOC(=O)/N=C(/N)c1ccc(NCc2nc3cc(C(=O)N(CCC(=O)OCC)c4ccccn4)ccc3n2C)cc1,13.2% (inactive)

row,Structure (SMILES),"activity change, negative = inhibition"
1,CC1(O)C(O)C(CO)OC1n1cnc2c(NC3CCCC3)nc(Cl)nc21 (stereo unspecified),13.4% (inactive)
2,CCOC(=O)[C@@H](N)Cc1ccc(-c2cc(O[C@H](c3ccc(Cl)cc3-n3ccc(C)n3)C(F)(F)F)nc(N)n2)cc1,-85% (active)
3,CC(N)=NCCCC[C@H](N)C(=O)O,11.5% (inactive)
4,CCC(=O)OCC(=O)[C@@]1(OC(=O)CC)[C@@H](C)C[C@H]2[C@@H]3CCC4=CC(=O)C=C[C@]4(C)[C@@]3(F)[C@@H](O)C[C@@]21C,-3.54% (inactive)
5,CN1CCc2ccccc2Cc2[nH]c3ccccc3c2CC1,12.1% (inactive)
6,COc1ccccc1Oc1c(NS(=O)(=O)c2ccc(C)cn2)nc(-c2ccncc2)nc1OC,7.32% (inactive)
7,O=C(Nc1ccccc1)c1ccccc1O,110% (inactive) and 0.394% (inactive)
8,CC[C@H](C)n1cc(C)c2c(C(=O)NCc3c(C)cc(C)[nH]c3=O)cc(-c3ccc(N4CCNCC4)nc3)cc21,1.27% (inactive)
9,Cc1cc(=O)c2c(O)c3c(O)cc(O)c4c5c(O)cc(O)c6c(O)c7c(=O)cc(C)c8c1c2c(c34)c(c65)c78,-7.43% (inactive)
10,COC(=O)c1c(C)c2c(c(C)c1O)OC(=O)c1c(C)c(Cl)c(O)c(Cl)c1O2,-3.73% (inactive)
11,Ic1cc(-c2ccccc2)ncn1,1.75% (inactive)
12,CN(C)CCN1C(=O)c2cccc3cc(NC(N)=O)cc(c23)C1=O,5.35% (inactive)
13,CCOC(=O)NCC(Cc1ccc(OCCc2nc(-c3ccccc3)oc2C)cc1)N/C(C)=C/C(=O)c1ccc(C(F)(F)F)cc1 (stereo unspecified),-49.9% (inactive)
14,OC[C@H]1NC[C@@H](O)[C@@H](O)[C@@H]1O,13.1% (inactive)
15,CC(=O)OCC(=O)[C@@]1(O)CCC2C3CCC4=CC(=O)CC[C@]4(C)C3C(=O)C[C@@]21C (stereo partly specified),-24.8% (inactive)
16,COc1ccc(CN(CCN(C)C)c2ccccn2)cc1,18% (inactive) and 6.75% (inactive)
17,Cc1cn(C2CC(N=[N+]=[N-])C(CO)O2)c(=O)[nH]c1=O (stereo unspecified),10.1% (inactive)
18,O=C(CCCCCCC(=O)Nc1cccnc1)NO,-92.1% (active)
19,CC(C)(C(=O)NCC(F)(F)C(F)(F)F)C(=O)N[C@@H]1C(=O)Nc2ccccc2-c2ccccc21,-88.1% (active)
20,N#C/C(=C/c1ccc(O)c(O)c1)C(=O)OCCc1cccs1,11.8% (inactive)
21,CC(C)C(=O)OC[C@@]1(N=[N+]=[N-])O[C@@H](n2ccc(N)nc2=O)[C@H](OC(=O)C(C)C)[C@@H]1OC(=O)C(C)C,6.96% (inactive)

row,Structure (SMILES),"activity change, negative = inhibition"
1,Cc1ccc(C(=O)N(CCCN)[C@@H](c2nc3cc(Cl)ccc3c(=O)n2Cc2ccccc2)C(C)C)cc1,-72.6% (active)
2,O=C(c1ccc2nccnc2c1)N1CCCCC1,3.08% (inactive)
3,C=C1C(=C/C=C2\CCC[C@]3(C)[C@@H]([C@H](C)/C=C/[C@@H](O)C4CC4)CC[C@@H]23)C[C@@H](O)C[C@@H]1O,12.8% (inactive)
4,Cn1cc(C2=C(c3cn(CCCSC(=N)N)c4ccccc34)C(=O)NC2=O)c2ccccc21,-58% (inactive) and -88.3% (active)
5,COc1cc2ncnc(Nc3ccc(Cl)cc3F)c2cc1OC,-68.4% (inactive) and -67% (inactive)
6,CCOc1nc2cccc(C(=O)OC(C)OC(=O)OC3CCCCC3)c2n1Cc1ccc(-c2ccccc2-c2nn[nH]n2)cc1 (stereo unspecified),26.2% (inactive) and -2.58% (inactive)
7,O=C(OC1C(OC(=O)c2cccnc2)C(OC(=O)c2cccnc2)C(OC(=O)c2cccnc2)C(OC(=O)c2cccnc2)C1OC(=O)c1cccnc1)c1cccnc1 (stereo unspecified),-4.81% (inactive) and 13.2% (inactive)
8,C=CC(=O)Nc1cccc(Oc2nc(Nc3ccc(N4CCN(C)CC4)cc3OC)ncc2Cl)c1,-35.2% (inactive)
9,CCOC(=O)C1=CC2(CC)CCCN3CCc4c(n1c1ccccc41)C32 (stereo unspecified),23.3% (inactive)
10,CC12CCC3c4ccc(O)cc4CCC3C1C[C@H](O)[C@@H]2O (stereo partly specified),-75.1% (active)
11,NC1=N[C@@]2(c3cc(NC(=O)c4ccc(F)cn4)ccc3F)COC[C@@H]2CS1,-4.81% (inactive)
12,Cc1ccc(C(=O)Nc2cccc(C(F)(F)F)c2)cc1Nc1nc(-c2cccnc2)nc2c1cnn2C,-48.8% (inactive)
13,OCCn1cc(-c2ccc3c(c2)CC/C3=N\O)c(-c2ccncc2)n1,-63.9% (inactive) and -44.3% (inactive)
14,N[C@](CC1c2ccccc2Oc2ccccc21)(C(=O)O)[C@H]1C[C@@H]1C(=O)O,6.02% (inactive)
15,N#CC(C#N)Cc1ccc(O)cc1,0.596% (inactive)
16,CC(C)=CCC[C@](C)(O)[C@H]1CC[C@]2(C)[C@@H]1[C@H](O)C[C@@H]1[C@@]3(C)CC[C@H](O)C(C)(C)[C@@H]3CC[C@]12C,27.9% (inactive)
17,O=C(Oc1cccc2cccnc12)c1ccccc1,9.16% (inactive) and -0.158% (inactive)
18,CO/N=C(/C(=O)N[C@@H]1C(=O)N2C(C(=O)OCOC(=O)C(C)(C)C)=C(/C=C/c3scnc3C)CS[C@H]12)c1csc(N)n1,2.91% (inactive)
